In PubChem BioAssay AID2018 (Sanford-Burnham Center for Chemical Genomics, 2009):
Among all 1,200 compounds or so, about 600 (50%) were called active. Cut-off read from the data, not from the text of the source: active = inhibition above about 42%; inactive = the rest. The set was probably picked from earlier hits. The list shows a part of the results. Results with a measured potency or affinity are listed apart.

The molecules below were run against SUMO-conjugating enzyme UBC9 (Homo sapiens) (UniProt P63279) (assay: blockers of UBC9-mediated SUMO conjugation – biochemical, AlphaScreen, SUMOylation inhibitor project, confirmation (AID 2018)). Conditions: AlphaScreen in vitro SUMOylation assay; at 35 µM; stronger effect = higher value.
Sequence of SUMO-conjugating enzyme UBC9 (Homo sapiens) (P63279 whole entry, looked up): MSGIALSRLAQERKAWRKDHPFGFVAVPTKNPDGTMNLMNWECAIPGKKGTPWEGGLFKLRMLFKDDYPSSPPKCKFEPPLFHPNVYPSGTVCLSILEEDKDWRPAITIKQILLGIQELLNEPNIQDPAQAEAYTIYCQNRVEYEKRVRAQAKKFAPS

inhibition, inactive:
Cc1ccc(NC(=O)Nc2cccn(Cc3c(F)cccc3Cl)c2=O)cc1 14.6%
Cc1cc(NCCO)c2cc(O)ccc2n1 3%
CN(C)CCNS(=O)(=O)c1ccc2c3c(cccc13)C(=O)N2 15.4%
COc1cc(OC)cc(-c2nc(-c3ccccc3)no2)c1 -70.2%
CCC(=O)c1ccccc1OCCSc1nc(C)cc(=O)[nH]1 10.6%
CCOc1c(Br)cc(/C=C2\C(=O)N(CCC#N)N=C2C)cc1OC 8.8%
COc1ccc(Cc2n[nH]c(=S)n2NC(=O)Nc2ccc(Cl)c(Cl)c2)cc1 24.4%
CCCCN1Cc2c(nc3cc(-c4ccco4)[nH]n3c2=O)C1=O 4.3%
COc1ccc2nc3cccc(OC)c3nc2c1 -22.2%
CC1CCN(CCCn2c(=S)[nH]c3ccc(N4CCOCC4)cc3c2=O)CC1 -13.8%
N#Cc1c(-c2ccco2)cc(-c2cccnc2)nc1N 26.7%
O=C(O)/C=C/C(=O)Nc1ccc(O)cc1 15.1%
COCCCNC(=O)c1cccn2c(=O)c3cc4ccccc4cc3nc12 16.5%
CCOC(=O)C1=C(N)n2c(s/c(=C/c3ccco3)c2=O)=C(C(=O)OC)C1c1ccco1 (centres undefined) 34%
O=C1/C(=C/c2ccco2)Oc2c1ccc(O)c2CN1CCCCC1 9.4%
O=C1CCN(c2ncccc2[N+](=O)[O-])CC1 -9.6%
Cc1occc1C(=O)N1CCN(c2ccccc2)CC1 19.6%
CN1C(=O)N(C)c2ccc(C=O)c3cccc1c23 22.2%
CCOC(=O)N1CCN(C(=O)c2cccn3c(=O)c4cc(Br)ccc4nc23)CC1 4.2%
COc1ccc2oc(=O)c(/C(C)=N/NC(=O)c3ccncc3)cc2c1 7.3%
NC(N)=NS(=O)(=O)c1ccc(NC(=S)NC(=O)/C=C/c2ccco2)cc1 34.2%
CCC(C)(C)n1nnnc1CN(Cc1cc2cc(OC)c(OC)cc2[nH]c1=O)C1CCCC1 2.2%
O=C(Cc1ccccc1)Nc1nnc(-c2ccco2)s1 11.3%
C/C(=C\C(=O)c1ccccc1)Nc1ccc(O)cc1 18.7%
O=C(NC(=S)Nc1cccc2c(O)cccc12)c1ccco1 41.6%
CCN(CC)C(=O)COc1ccc2oc(-c3ccco3)cc(=O)c2c1 -1.1%
Cc1cccc(NC(=O)CC2Nc3cccc4cccc(c34)NC2=O)c1 (centres undefined) 28.8%
O=C(CNc1cccc2ccccc12)N/N=C/c1ccc(OC(=O)/C=C/c2ccco2)cc1 3.4%
COc1cc(/C=C2\C(=O)N(CCC#N)N=C2C)c(Br)cc1OC(C)C -16.2%
Nc1c(C(=O)Nc2ccccc2)sc2nc(-c3ccco3)ccc12 -10.2%
Cc1sc2nc3ccc(NCc4ccco4)nn3c(=O)c2c1C 0.9%
CCOc1ccccc1Oc1c(C)oc2c(CN3CCN(C)CC3)c(O)ccc2c1=O -5.4%
Cc1cc(C)c(C(N)=O)c(Nc2cccc3ccccc23)n1 24.4%
O=c1oc2ccccc2c(Nc2cccc3cccnc23)c1[N+](=O)[O-] 7.5%
COc1ccc(CN2C(=O)Cc3c2nc(N)c2c(N)nc(N4CCOCC4)c(C#N)c32)cc1 11%
C=CCOC(=O)C(C#N)c1nc2ccccc2nc1N1CCN(Cc2ccccc2)CC1 (centres undefined) 22.9%
O=C(CNc1cccc2ccccc12)c1ccc([N+](=O)[O-])cc1 26.3%
O=C(NC(=S)Nc1c(Cl)ccc2nsnc12)c1ccco1 19.5%
O=C(Nc1ccccc1)c1ccccc1CCc1ccccc1 -9.6%
O=C(O)c1cc2cccc(S(=O)(=O)N3CCOCC3)c2cc1O -21.6%
O=C(O)/C=C/c1cn(-c2ccccc2)nc1-c1cc2ccccc2o1 10.4%
COc1ccccc1NC(=O)Cn1nc(C)n2cccc2c1=O 0.4%
Cc1ccccc1-c1nc2cc(N)ccc2o1 21.4%
O=C(NC(=S)Nc1cccc2c(O)cccc12)c1ccccc1[N+](=O)[O-] 16.6%
COc1ccc2c(C)c(C(=O)NCC(C)O)oc2c1OC (centres undefined) 6.4%
O=C(Nc1ccccc1)Nc1ccno1 -7.1%
O=C(Nc1ccccc1)Oc1ccc[nH]c1=O 10.3%
Cc1nnc(Sc2cc(NCCCO)c([N+](=O)[O-])c3nonc23)s1 21.7%
Cc1ccc(S(=O)(=O)NNC(=S)Nc2c(Cl)cccc2Cl)cc1 -0.4%
O=C(Nc1ccc(N2CCOCC2)c2nonc12)C1CCCC1 24%
S=c1[nH]nc(-c2cc(-c3ccccc3)n[nH]2)n1/N=C/c1ccc(Cl)c(Cl)c1 12.5%
C[n+]1cccc2ccc3c(c21)OC(N)=C(C#N)C3c1ccccc1 (centres undefined) -6.6%
COc1ccc(CCN2Cc3c(cccc3[N+](=O)[O-])C2=O)cc1OC -5.8%
Cc1cccn2c(=O)c3cc(S(=O)(=O)c4ccc(F)cc4)c(=N)n(Cc4ccco4)c3nc12 7.6%
Cc1ccc2cc(C(c3nnnn3C(C)(C)C)N3CCCCCC3)c(=O)[nH]c2c1 (centres undefined) 0.1%
COc1ccc(-c2ccnc3nc(/N=C/N(C)C)nn23)cc1 -8.3%
CC(=O)OCCCNc1cc(SCc2ccco2)c2nonc2c1[N+](=O)[O-] 40.6%
CCOc1ccc(NC(=S)Nc2cccc3ccccc23)cc1 4.4%
COc1ccc(/C=C2/C(=O)N(c3ccccc3)N=C2C)cc1OC 38.1%
Cc1ccc(N=Nc2c(N)[nH]n3c(=O)cc(C)nc23)cc1 37.3%
O=[N+]([O-])c1c(NCCO)cc(N2CCCCCC2)c2nonc12 6%
CC1=CC2(O)OCCN(CCO)C2=CC1=O (centres undefined) 8.3%

inhibition, active:
COc1cccc(CNc2cccc3cccnc23)c1O 43.5%
Cc1ccc(S(=O)(=O)c2cc3c(=O)n4ccccc4nc3n(Cc3ccco3)c2=N)cc1C 45.2%
Cc1cc(C)c(S(=O)(=O)/N=C2/C=C(SCC(=O)O)C(=O)c3ccccc32)cc1C 95.8%
O=C1CC(N2CCOCC2)=NN1c1ccc([N+](=O)[O-])cc1 51.4%
CCOc1ccc(N2C(=O)c3ccc(C(=O)OCC(=O)N(CC)C4CCS(=O)(=O)C4)cc3C2=O)cc1 (centres undefined) 42.4%
O=C(CSc1nnc(SCc2ccccc2)s1)N/N=C/C=C\c1ccco1 65%
CC(C)(C)C1CCC2(CC1)Nc1cccc3cccc(c13)N2 52.8%
CC1CCN(C2=C(NS(=O)(=O)c3ccc(Br)cc3)C(=O)c3ccccc3C2=O)CC1 94%
Cc1ccccc1N=Cc1cc2c(cc1[N+](=O)[O-])OCO2 43.9%
O=[N+]([O-])c1ccc(-c2ccc(C=Nc3cccc4ccccc34)o2)cc1 58.3%
CCOc1cc2c(C#N)c(N3CCCCC3)nc(N)c2c(N)n1 101%
O=C(O)CCCN1C(=O)/C(=C/c2cn(-c3ccccc3)nc2-c2cccs2)SC1=S 76%
COc1ccc2c(c1)Cc1sc(NC(=O)c3cccs3)nc1-2 51.9%
CC1N(C)c2cccc3cccc(c23)N1C 49.8%
CCOC(=O)CCc1c(C)c(C#N)c2[nH]c3ccccc3n2c1=O 73.9%
Oc1ccccc1N=Cc1c(O)ccc2ccccc12 56.9%
COc1cc2cc(NC(C)=O)cc(NCc3ccccc3)c2cc1OC 50.6%
Cc1cc(/C=N/n2c(COc3ccccc3C)nc3ccccc3c2=O)c(O)c([N+](=O)[O-])c1 102%
O=C1C(Cl)=C(N2CCN(c3ccccc3[N+](=O)[O-])CC2)C(=O)c2ccccc21 101%
CCc1ccc(NC(=S)Nc2cccc3cnccc23)cc1 69.6%
COc1ccc(-n2c(NC(=O)c3ccco3)c(C#N)c3nc4ccccc4nc32)cc1 101%
O=C(O)CCCN1C(=O)/C(=C/C=C/c2ccco2)SC1=S 100%
CCOc1cc(CNc2ccc(N3CCN(C(C)=O)CC3)cc2)cc(Br)c1OC 45.3%
Cc1ncc(CO)c(/C=N/NC(=O)c2cc(O)c(O)c(O)c2)c1O 99.6%
CCOC(=O)C1CCN(C2=C(NS(=O)(=O)c3ccc(Br)cc3)C(=O)c3ccccc3C2=O)CC1 91.9%
O=c1cc2c(=O)oc3cc(O)c(O)oc3c2c(O)c1O 89.8%
Cc1ccc(S(=O)(=O)C(C#N)c2nc3ccccc3nc2N2CCCC2)cc1C (centres undefined) 45.8%
Nc1ccc(Br)c2cccnc12 49%
O=C1C=C(N2CCOCC2)c2ccccc2C1=O 102%
Cn1c(=O)c(Nc2ccc(O)cc2)c2c3c(cccc31)C(=O)c1ccccc1-2 91.8%
COc1cc(/C=C2/C(=O)N(c3ccccc3)N=C2C)ccc1OS(=O)(=O)c1ccccc1 91.3%
CCOc1cc(/C=C2/C(=O)N(c3ccccc3)N=C2C)ccc1OC(=O)c1ccco1 73.7%
